# About 83,000 compounds went through this panel and 20% of them were active in at least one assay; those are over-represented in the sample as a whole.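 How to read the values: 0–100, growth inhibition (40 = 60% inhibited); 0, no net growth; -100 to 0, cell death (-40 = 40% of starting cells died; -100 = all dead).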 Values without a mark were called inactive. Calls of active or inactive are those of the source. Rule for the calls: active = growth percent below 10; inactive = the rest.
# Tests used:
# Experiment in all cases: NCI-60 one-dose screen, 48 h (100 = growth as untreated, 0 = no growth, -100 = all killed)
# Settings in all cases: 10 µM unless noted
# NCI-H23 lung = tested on: NCI-H23 lung
# NCI-H226 lung = tested on: NCI-H226 lung
# NCI-H322M lung = tested on: NCI-H322M lung
# HOP-62 NSCLC = tested on: HOP-62 NSCLC
# NCI-H460 lung = tested on: NCI-H460 lung
# HOP-92 NSCLC = tested on: HOP-92 NSCLC
# NCI-H522 lung = tested on: NCI-H522 lung
# A549/ATCC NSCLC = tested on: A549/ATCC NSCLC
# 786-0 renal = tested on: 786-0 renal
# COLO 205 colon = tested on: COLO 205 colon
# DU-145 prostate = tested on: DU-145 prostate
# K-562 leukemia = tested on: K-562 leukemia
# MALME-3M melanoma = tested on: MALME-3M melanoma
# MDA-MB-231 breast = tested on: MDA-MB-231 breast
# SF-268 CNS = tested on: SF-268 CNS
# SF-295 CNS = tested on: SF-295 CNS
# SF-539 CNS = tested on: SF-539 CNS
# UACC-257 melanoma = tested on: UACC-257 melanoma
# M14 melanoma = tested on: M14 melanoma
SMILES,growth (NCI-H23 lung),growth (NCI-H226 lung),growth (NCI-H322M lung),growth (HOP-62 NSCLC),growth (NCI-H460 lung),growth (HOP-92 NSCLC),growth (NCI-H522 lung),growth (A549/ATCC NSCLC),growth (786-0 renal),growth (COLO 205 colon),growth (DU-145 prostate),growth (K-562 leukemia),growth (MALME-3M melanoma),growth (MDA-MB-231 breast),growth (SF-268 CNS),growth (SF-295 CNS),growth (SF-539 CNS),growth (UACC-257 melanoma),growth (M14 melanoma)
O=C1NC(=O)C(=Cc2cn(Cc3ccccn3)c3ccccc23)C(=O)N1,103%,79.7%,105%,92.7%,11.9%,95.8%,92.6%,76.3%,100%,54.4%,110%,76.4%,101%,108%,93.7%,79.5%,94.5%,103%,99.7%
COc1ccc(C(O)c2cc3c(N)c(C(=O)Nc4cccc(Br)c4C)sc3nc2C)cc1 (centres undefined),32.1%,56.9%,46.1%,36.5%,-2.32% (active),61.5%,-32.7% (active),20.5%,37.6%,-7.14% (active),9.81% (active),5.92% (active),47.3%,5.97% (active),30.1%,18.5%,-3.14% (active),47.8%,18.9%
CN(C)Cc1c(-c2ccccc2)[nH]c2ccccc12,88.7%,106%,114%,80.3%,99.5%,96.4%,82.5%,80.3%,90%,107%,113%,107%,128%,102%,92.1%,92.7%,106%,99.3%,82.6%
C[C@@H]1CN(Cc2ccc(/C=C/c3n[nH]c4ccc5nc(-c6cn[nH]c6C(F)(F)F)c6c(c5c34)CCCC6)cc2)C[C@H](C)O1,31.9%,45.3%,45.1%,36.7%,-4.09% (active),41.4%,21%,25.3%,26.6%,1.61% (active),27.7%,10.4%,41.2%,12.9%,36.5%,38.4%,7.28% (active),75.5%,18.9%
CCN(CC)CCCC(Nc1c2ccc(Cl)cc2nc2ccc(OC)cc12)c1ccc(Cl)cc1 (centres undefined),62.1%,37%,-17.1% (active),25.4%,-69.2% (active),7.29% (active),-68.7% (active),-42.5% (active),-84% (active),-73.8% (active),23.8%,-58.2% (active),-82.3% (active),-59.1% (active),14.2%,-85.7% (active),-90.9% (active),-86.7% (active),-89% (active)
COc1ccc(C(O)c2cc3c(N)c(C(=O)Nc4cccc(OC)c4)sc3nc2C)cc1 (centres undefined),30%,45.9%,38.8%,26.5%,1.65% (active),37%,-27.4% (active),9.44% (active),33.9%,-42.8% (active),6.75% (active),7.83% (active),52.3%,12.1%,27%,3.76% (active),-12% (active),49.7%,11.8%
Cc1c2c(cc[n+]1Cc1ccccc1)c1ccc(OCC3CCCCC3)cc1n2CC1CCCCC1,-76.7% (active),-89.1% (active),-83.2% (active),-95% (active),-93.4% (active),-85.6% (active),-84.5% (active),-93.1% (active),-91.3% (active),-95.2% (active),-100% (active),-45.9% (active),-70.3% (active),-92% (active),-98.7% (active),-92.8% (active),-85.2% (active),-92.4% (active),-84.6% (active)
O=C1Nc2c(ccc(Cl)c2Cl)/C1=C/c1ccc(F)cc1,87.2%,84.8%,93.9%,89.3%,97.8%,42.1%,76.4%,41.1%,76.7%,97.7%,113%,85%,105%,83.6%,88.8%,109%,94.8%,97.9%,93.9%
COc1ccc(C(=O)c2cc3c(N)c(C(=O)Nc4cccc(OC)c4)sc3nc2C)cc1,33.8%,68%,58.7%,41.5%,7.07% (active),85.3%,-16% (active),25.3%,50.7%,-3.22% (active),16.2%,8.3% (active),55.6%,15.5%,39%,24.2%,-16.3% (active),71.3%,13.1%
COc1cc(/C=C/C(=O)c2ccc(Nc3ncnc4ccccc34)cc2)cc(OC)c1,72%,80.2%,76%,139%,81.4%,87.3%,71.4%,41.2%,52.1%,151%,71.7%,4.61% (active),106%,82.9%,38.1%,60.8%,71.6%,93.5%,24.7%
COc1cc2nc(-c3ccc(-c4nn[nH]n4)cc3)[nH]c(=O)c2cc1OC,93.7%,106%,176%,99.3%,115%,132%,96.1%,30.5%,104%,117%,114%,109%,215%,119%,99.9%,122%,99.5%,122%,102%
COc1cc(/C=C2\C(=O)N(Cc3ccc(Cl)cc3)c3ccccc32)cc(OC)c1OC,34.4%,46.7%,66.9%,55.9%,25.2%,44%,11.4%,9.8% (active),32.7%,48%,-39.1% (active),8.83% (active),65.5%,23.3%,10.9%,40.9%,23.3%,21.9%,37.7%
C/C(=C(/c1ccccc1)c1ccc(OCC(O)CNCCN2CCOCC2)cc1)c1ccccc1 (centres undefined),83.2%,96.1%,72.7%,54.9%,17.6%,59.1%,44.6%,70.8%,97.6%,-64.5% (active),67.8%,2.44% (active),-71.2% (active),29.4%,78.5%,71.2%,72.8%,-27.5% (active),92.6%
COc1ccc(NC(=O)c2sc3nc(C)c(C(=O)c4ccc(OC)cc4)cc3c2N)cc1,73.9%,87.9%,40.3%,43%,9.29% (active),67.3%,40.7%,24.6%,59.9%,42.9%,65.4%,23.3%,37.9%,60.2%,61.8%,44.3%,51%,55.8%,32.8%
CCN(CC)CCSCCCNc1c(C)cnc2cc(Cl)ccc12,89.8%,100%,90.8%,85.2%,96.8%,81.6%,102%,95.9%,82.7%,61.4%,88.2%,5.33% (active),87%,61.9%,81%,90.5%,71%,113%,89.5%
Fc1ccccc1CSc1ncnc2nc[nH]c12,110%,109%,131%,93.4%,97.8%,122%,54%,104%,106%,103%,120%,99.6%,129%,106%,109%,107%,89.6%,61.3%,108%

# From PubChem BioAssay (NCI)
